Assay results taken from PubChem BioAssay (NCATS).
Inconclusive results are not listed. A call without a number means that no potency is given here. Calls of active or inactive are those of the source. Calls follow the shape of the dose curve; as a rule, active = well fitted inhibition curve with a large enough effect; inconclusive = small, poorly fitted or top-dose-only effect; inactive = flat fitted curve, though single readings scatter.

Assay: qHTS for Inhibitors of Plasmodium falciparum (HB3) proliferation (AID 504318); also: nearly all actives have a fitted effect of over 60% in size
Settings: P. falciparum HB3 in erythrocytes, SYBR Green DNA, 72 h; series mostly up to 7.21 µM
Description: Plasmodium falciparum is a virulent malarial parasite that kills 1-2 million people worldwide each year. Malaria not only inflicts tremendous suffering and morbidity on the human population, but has dramatically influenced the course of civilization with profound sociological and economic implications (Shah, S. 2010). Transmitted by mosquitoes, the sporozoite form of the parasite enters the blood stream to infect hepatocytes, where they become merozoites that infect red blood cells (erythrocytes). Within erythrocytes, merozoites begin a […] cycle of growth and division, after which the parasite is released to infect new red blood cells. Gametocytes, which form within erythrocytes as well, circulate in the bloodstream and are ingested by the mosquito, thereby completing the life cycle (see CDC website). To profile malarial lines for differential chemical responses and to identify inhibitors of malarial growth, an assay that measures P. falciparum growth and replication within erythrocytes was employed. This assay uses a DNA binding fluorescent dye (SYBR Green) to detect parasite DNA following cell lysis. Because mature erythrocytes lack DNA, only Plasmodium-derived DNA is detected. The P. falciparum line cp250, derived from a malarial isolate from Cambodia, (Mu, J., et al. 2010) was added to the panel of lines, Dd2, HB3, 7G8 and GB4 in this study. Laboratory of Assay Development and Screening Technology [ADST] and NIH Chemical Genomics Center [NCGC] Boston University, Chemistry Department, Center for Chemical Methodology and Library Development [CMLD-BU] NIH National Institute of Allergy and Infectious Diseases [NIAID]
ADST Assay Protocol Summary: The 1536-well SYBR Green viability assay was based on the method of Bennett et al (2004) and described previously in 1536-well format (Yuan J., et al. 2009). For screening 3 ul culture medium was dispensed into 1536 well black clear bottom plates (Aurora Biotechnologies) using a Multidrop Combi (Thermo Fisher Scientific Inc.), 23 nL compounds in DMSO were added by a pin transfer (Cleveland, P.H. and Koutz, P.J, 2005) using a pin tool-based delivery system (Kalypsys), and 5 ul of erythrocytes infected with P. falciparum one of five lines (cp250, Dd2, HB3, 7G8 or GB4, 0.3% parasitemia, 2.5% hematocrit final concentration) were added. The plates were incubated at 37C in a humidified incubator in 5% CO2 for 72 h, and 2 ul lysis buffer (20 mM Tris HCl, 10 mM EDTA, 0.16% saponin, 1.6% triton X, 10X SYBR Green I (supplied as 10,000X final concentration by Invitrogen) was added to each well. The plates were mixed for 25 sec with gentle shaking and incubated overnight at room temperature in the dark. The following morning, fluorescence intensity at 485(14) nm excitation and 535(25) nm emission wavelengths was measured on an EnVision (Perkin Elmer) plate reader. Plate reads were normalized relative to the control inhibitor (0.29 uM artemisinin) and vehicle (DMSO) wells present on each plate and then corrected by an algorithm using vehicle-only control plates at the beginning and end of the compound plate stack. References Shah, S. (2010). The Fever: how malaria has ruled humankind for 500,000 years. New York, Sarah Crichton Books. CDC web site, http://www.cdc.gov/malaria/about/biology/index.html Mu, J., Myers, R.A., Jiang, H., Liu, S., Ricklefs, S., Waisberg, M., Chotivanich, K., Wilairatana, P., Krudsood, S., White, N.J., et Plasmodium falciparum genome-wide scans for positive selection, recombination hot spots and resistance to antimalarial drugs Nature Genetics 2010, 42, pp 268-271 Bennett TN, Paguio, M., Gligorijevic, B., Seudieu, C., Kosar, A. D., Davidson, E., and Roepe, P. D. Novel, rapid, and inexpensive cell-based quantification of antimalarial drug efficacy Antimicrobial Agents Chemother. 2004, 48(5): pp 1807-10 Yuan J, Johnson RL, Huang RL, Wichterman J, Jiang HY, Hayton K, Fidock DA, Wellems TE, Inglese J, Austin CP, Su XZ. […]
Potency is read from the fitted curve at half-maximal effect.

SMILES | Potency
C[C@@H]1C=CCCO[C@]12C(=O)N(CC1CC1)c1cccc(Br)c12 | inactive
COc1ccc2c(c1)C[C@@H](C)O[C@]21C(=O)Nc2ccccc21 | inactive
CC(=O)OC[C@H]1O[C@H](CC=NO[C@H](C)c2cn([C@@H]3COC[C@@H]3O)nn2)C=C[C@@H]1OC(C)=O | inactive
COC(=O)[C@H]1O[C@@H](c2cc(OC)c(C)c(OC)c2OCc2ccccc2)[C@H](C)[C@H]2O[C@@]12C | inactive
O=C1C2=C(C(=O)c3ccccc31)[C@H]1O[C@](c3ccsc3)(Cc3ccccc31)O2 | 1900 nM (active)
COCCN1C(=O)CC[C@@]23C1=NC(C(=O)OC)=C(C(=O)OC)[C@@H]2N(C)c1ccccc13 | inactive
CC(C)C(=O)NC(=O)[C@@H]1CCCN1C(=O)C=Cc1ccccc1 | inactive
O[C@@H]1CO[C@@H](C=Cc2ccccc2)[C@H]1OCc1cccc(Br)c1 | inactive
O=C1[C@@H]2[C@H]3[C@H](O)[C@H](O)CC(=NOC[C@@H](O)COCc4ccco4)[C@@H]3CC[C@H]2C(=O)N1C1CCCCC1 | inactive
Cc1ccc(C#C[C@@H]2C=C[C@H](Oc3ccc4c(c3)OCO4)[C@@H](CO)O2)c(C)c1 | inactive
COc1ccc(COC(=O)NN=C2C[C@@H](O)[C@@H](O)[C@@H]3[C@H]4C(=O)N(Cc5ccc6c(c5)OCO6)C(=O)[C@@H]4CC[C@H]23)cc1 | inactive
CC(=O)OC[C@H]1O[C@@H](ON=CC[C@@H]2C=C[C@@H](OC(C)=O)[C@@H](COC(C)=O)O2)[C@@H](OC(C)=O)[C@@H](OC(C)=O)[C@@H]1OC(C)=O | inactive
CCCCCCC(=O)Cc1cc(OC)c(OC)cc1C=C(C(C)=O)C(=O)OC | inactive
C=CCNC(=O)[C@H]1C=C(OC)C(=O)C[C@H](c2ccccc2)[C@H]1C | inactive
C=CC[C@@H]1C=C[C@H](ON=C[C@@H](N[S+](=O)([O-])c2ccc(C)cc2)[C@H](C)C=CCC(=O)OC)[C@H](CO)O1 | inactive
CCO[C@@H]1C[C@@]1(C=C[C@@H](C)[C@H](OC)c1ccccc1Br)C(=O)OC | inactive
C=CCOC(=O)N[C@H](C(C(=O)OC)=C(C)NCc1ccccc1)c1ccc(Br)cc1 | inactive
COc1ccc(COC(=O)NN=C2C[C@@H](O)[C@@H](O)[C@@H]3[C@H]4C(=O)N(c5ccc(F)cc5F)C(=O)[C@@H]4CC[C@H]23)cc1 | inactive
COC(=O)C(C(=O)OC)c1ccccc1[N+](=O)[O-] | inactive
CC1=CC[C@@H](COc2ccccc2)O[C@@]2(C1)C(=O)Nc1cccc(Br)c12 | inactive

SMILES | Potency
CC(=O)OC[C@H]1O[C@@H](ON=C(C)CCN2CCCCc3nc(C)c(C)cc32)[C@H](OC(C)=O)[C@@H](OC(C)=O)[C@H]1OC(C)=O | inactive
COc1ccc(O[C@@H]2[C@H](O)CO[C@@H]2C=CC#Cc2ccccc2)cc1 | inactive
CCOC(=O)CN1C(=O)[C@]2(OCCC=C[C@@H]2C)c2cc(OC)ccc21 | inactive
CC(C)CON=C1C[C@@H](O)[C@@H](O)[C@@H]2[C@H]3C(=O)N(C[C@@H]4CCCO4)C(=O)[C@@H]3CC[C@@H]12 | inactive
COC(=O)C1=C(C)N(Cc2ccccc2)C(=NCC2CC2)NC1c1ccc(Br)cc1 (stereo not given) | inactive
COC(=O)C(C(=O)OC)[C@H]1c2ccccc2[C@@H]2C(=C[C@@H](C)[C@H]3C(=O)N(c4ccccc4)C(=O)[C@H]32)N1C(=O)OC | inactive
CC(C)CON=C1C[C@@H](O)[C@@H](O)[C@@H]2[C@H]3C(=O)N(c4ccc(F)cc4F)C(=O)[C@@H]3CC[C@H]12 | inactive
COC1=C[C@H](C(=O)NCCOC(C)=O)[C@@]2(C)Cc3ccccc3[C@@H]2CC1=O | inactive
CC(=O)OC[C@H]1O[C@H](C#Cc2ccc(F)cc2F)C=C[C@H]1OC(C)=O | inactive
CCCCC1=CC2=C(c3ccco3)C(=O)C(C)(OC(=O)c3ccc(OC)cc3)C(=O)C2=CN1Cc1ccc(OC)cc1 (stereo not given) | inactive
Cc1ccc(S(=O)(=O)OC[C@@H]2CN3[C@H](c4ccc(Br)cc4)[C@H](C)CC[C@H]3C(=O)O2)cc1 | inactive
C=C(C(=O)OCC)C(=O)c1ccccc1 | inactive
C[C@H]1Cc2c(-c3ccccc3)nc3c(c2CO1)CN(C(=O)Cc1cccs1)CC3 | inactive
COc1cccc2c1C1(CCCCC1)CC2NC(=O)C(F)(F)F (stereo not given) | inactive
C=CCCC1(CCC)C(=O)C(=C(O)c2ccccc2)C(=O)C(CCC)=C1OC (stereo not given) | inactive
CC(C)=CCCC(C)=CCON=C1C[C@@H](O)[C@@H](O)[C@@H]2[C@H]3C(=O)N(c4cccc(Oc5ccccc5)c4)C(=O)[C@@H]3CC[C@H]12 | inactive
CCN1C(=NCCc2cccnc2)NC(c2ccccc2)C(C(=O)OC)=C1C (stereo not given) | inactive
OC[C@H]1O[C@H](C#Cc2ccccc2)C=C[C@@H]1O | inactive
COC(=O)N[C@@H](c1ccccc1)[C@]1(C(C)=O)CCCC1=O | inactive
Cc1ccc2[nH]c3nc(CCCn4ccnc4-c4ccccc4)nnc3c2c1 | inactive
